Laboratory results as given in PubChem BioAssay (Tox21).
Inconclusive results are not listed. Activity calls are given as the source filed them. Unless noted, calls come from the whole dose curve; as a rule, active = well fitted curve in the direction sought with a large enough effect in the repeat runs; inconclusive = weak or mixed curves; inactive = no such curve, though single readings can be large; an effect the other way counts as inactive or inconclusive.

Experiments:
[1] = qHTS assay to identify aromatase inhibitors - cell viability counter screen (AID 743084);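 note: cells stimulated with testosterone during compound exposure; nearly all actives have a fitted effect of over 55% in size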
[2] = target: Aryl hydrocarbon receptor (Homo sapiens) (UniProt P35869); test: qHTS assay to identify small molecule that activate the aryl hydrocarbon receptor (AhR) signaling pathway (AID 743085);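 note: HG2L7.5c1 human HepG2 liver cells with stably integrated DRE-driven firefly reporter; series mostly up to about 70 µM; nearly all actives have a fitted effect of over 15% in size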
Sequence of Aryl hydrocarbon receptor (Homo sapiens) (P35869 whole entry, looked up): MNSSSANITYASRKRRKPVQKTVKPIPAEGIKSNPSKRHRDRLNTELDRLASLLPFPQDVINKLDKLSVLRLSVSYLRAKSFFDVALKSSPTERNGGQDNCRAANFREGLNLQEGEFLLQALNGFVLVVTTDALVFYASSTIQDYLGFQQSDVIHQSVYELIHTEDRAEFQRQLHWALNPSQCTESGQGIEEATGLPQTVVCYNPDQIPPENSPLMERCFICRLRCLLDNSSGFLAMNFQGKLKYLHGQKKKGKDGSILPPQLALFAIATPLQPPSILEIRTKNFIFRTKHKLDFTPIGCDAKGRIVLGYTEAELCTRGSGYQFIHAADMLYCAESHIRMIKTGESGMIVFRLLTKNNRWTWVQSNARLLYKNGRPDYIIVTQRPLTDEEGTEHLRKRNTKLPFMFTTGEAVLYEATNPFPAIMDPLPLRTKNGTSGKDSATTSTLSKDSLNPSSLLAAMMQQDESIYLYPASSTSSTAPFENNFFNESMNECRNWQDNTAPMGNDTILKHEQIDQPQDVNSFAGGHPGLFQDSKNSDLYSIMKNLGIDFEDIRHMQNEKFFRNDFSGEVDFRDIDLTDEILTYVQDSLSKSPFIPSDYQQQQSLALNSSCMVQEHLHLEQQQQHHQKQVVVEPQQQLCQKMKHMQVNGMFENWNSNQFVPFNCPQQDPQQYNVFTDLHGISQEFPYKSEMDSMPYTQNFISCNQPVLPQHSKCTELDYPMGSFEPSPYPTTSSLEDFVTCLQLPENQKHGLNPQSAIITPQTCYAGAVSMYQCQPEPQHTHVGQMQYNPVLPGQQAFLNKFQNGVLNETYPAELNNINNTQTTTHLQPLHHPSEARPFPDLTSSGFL
Method in brief: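 Reporter assay in engineered HepG2 line HG2L7.5c1, whose plasmid carries twenty dioxin responsive elements upstream of firefly luciferase. Treatment lasted 24 h at 37C; ONE-Glo luminescence gauged induction.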

[3] = qHTS assay to identify small molecule that activate the aryl hydrocarbon receptor (AhR) signaling pathway - cell viability counter screen (AID 743086);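 note: HepG2 liver cells carrying the AhR DRE luciferase reporter; series mostly up to about 70 µM; nearly all actives have a fitted effect of over 45% in size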
Method in brief: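 HepG2-AhR-luc (HG2L7.5c1) cells, 4000/well, were preincubated 5 h at 37C, exposed to compound in qHTS format for 24 hr at 37C, then given CellTiter-Fluor for 30 min; viability was read as fluorescence in the reporter wells.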

[4] = target: Peroxisome proliferator-activated receptor gamma (Homo sapiens) (UniProt P37231); test: qHTS assay to identify small molecule agonists of the peroxisome proliferator-activated receptor gamma (PPARg) signaling pathway (AID 743094; active = well fitted activation curve with a large enough effect in the signal ratio in the repeat runs, not every such curve was filed as active; the % refers to the signal ratio)
Sequence of Peroxisome proliferator-activated receptor gamma (Homo sapiens) (P37231 whole entry, looked up): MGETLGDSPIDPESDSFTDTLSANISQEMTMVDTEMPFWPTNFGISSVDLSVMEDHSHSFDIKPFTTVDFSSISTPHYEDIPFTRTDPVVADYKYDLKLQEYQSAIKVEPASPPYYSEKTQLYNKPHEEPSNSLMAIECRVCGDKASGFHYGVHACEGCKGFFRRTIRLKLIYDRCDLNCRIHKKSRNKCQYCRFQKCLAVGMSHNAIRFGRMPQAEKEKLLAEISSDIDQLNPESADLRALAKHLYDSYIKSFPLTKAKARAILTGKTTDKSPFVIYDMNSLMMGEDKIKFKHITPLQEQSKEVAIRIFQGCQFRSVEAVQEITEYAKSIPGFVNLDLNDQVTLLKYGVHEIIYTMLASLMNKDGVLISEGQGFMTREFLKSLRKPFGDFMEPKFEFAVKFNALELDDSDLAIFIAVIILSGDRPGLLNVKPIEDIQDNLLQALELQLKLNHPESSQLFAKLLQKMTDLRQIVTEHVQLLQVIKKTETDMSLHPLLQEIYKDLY
Method in brief: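 HEK293H PPARg-bla cells, 5 h settle at 37C/5% CO2; compound (DMSO) 17 h, 37C; B/G FRET substrate 1 h RT; fluorescence intensity read-out. qHTS format.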

[5] = qHTS assay to identify small molecule antagonists of the peroxisome proliferator-activated receptor gamma (PPARg) signaling pathway - cell viability counter screen (AID 743194); note: nearly all actives have a fitted effect of over 55% in size
Method in brief: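 PPARg-UAS-bla HEK293H cells were plated, rested 5 h at 37 C, then treated with compounds plus rosiglitazone (50 nM final) for 17 h at 37 C; viability was then read by CellTiter-Glo luminescence after 30 min at room temperature.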

[6] = qHTS assay for small molecule agonists of the antioxidant response element (ARE) signaling pathway (AID 743202; active = well fitted activation curve with a large enough effect in the signal ratio in the repeat runs, not every such curve was filed as active; the % refers to the signal ratio)
Method in brief: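 Steps: seed ARE-bla HepG2 cells (2,000/well); incubate 5 h at 37 C; add compounds by pin tool; incubate 16 h at 37 C; add FRET substrate; read fluorescence after 2 h at RT.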

[7] = qHTS assay for small molecule agonists of the antioxidant response element (ARE) signaling pathway - cell viability counter screen (AID 743203; calls by dose curve; note: nearly all actives have a fitted effect of over 55% in size)
Method in brief: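 Luminescence read-out (CellTiter-Glo, 30 min at room temperature) measured cell viability in the same wells as the ARE beta-lactamase reporter. HepG2 ARE-bla cells were treated with compounds for 16 hrs at 37C/5% CO2.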

[8] = qHTS assay for small molecule activators of the heat shock response signaling pathway - cell viability counter screen (AID 743209); note: nearly all actives have a fitted effect of over 50% in size
Method in brief: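 HSE-bla HeLa; 1500 cells/well; overnight 37 C, 5% CO2; compound 5 h 37 C; LiveBLAzer B/G substrate 2.5 h RT; CellTiter-Glo 30 min RT; luminescence.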

[9] = qHTS assay for small molecule activators of the heat shock response signaling pathway (AID 743210; active = well fitted activation curve with a large enough effect in the signal ratio in the repeat runs, with a control signal flat, not every such curve was filed as active; the % refers to the signal ratio;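 note: HeLa cells with beta-lactamase reporter driven by heat shock elements; series mostly up to about 63 µM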)
Method in brief: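 Activation of heat shock element-controlled beta-lactamase expression is measured in HeLa cells by LiveBLAzer FRET fluorescence, with compound exposure lasting 5 h at 37 C and substrate loading 2.5 h at room temperature.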

[10] = qHTS assay to identify small molecule agonists of the peroxisome proliferator-activated receptor delta (PPARd) signaling pathway - cell viability counter screen (AID 743211); note: nearly all actives have a fitted effect of over 55% in size
Method in brief: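 Multiplexed format: after the 2 h room-temperature LiveBLAzer B/G FRET step, CellTiter-Glo was added to the same wells. Luminescence after 30 min gave cell viability; compound exposure was 17 h at 37C.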

[11] = target: Peroxisome proliferator-activated receptor delta (Homo sapiens) (UniProt Q03181); test: qHTS assay to identify small molecule agonists of the peroxisome proliferator-activated receptor delta (PPARd) signaling pathway (AID 743212; calls by dose curve)
Sequence of Peroxisome proliferator-activated receptor delta (Homo sapiens) (Q03181 whole entry, looked up): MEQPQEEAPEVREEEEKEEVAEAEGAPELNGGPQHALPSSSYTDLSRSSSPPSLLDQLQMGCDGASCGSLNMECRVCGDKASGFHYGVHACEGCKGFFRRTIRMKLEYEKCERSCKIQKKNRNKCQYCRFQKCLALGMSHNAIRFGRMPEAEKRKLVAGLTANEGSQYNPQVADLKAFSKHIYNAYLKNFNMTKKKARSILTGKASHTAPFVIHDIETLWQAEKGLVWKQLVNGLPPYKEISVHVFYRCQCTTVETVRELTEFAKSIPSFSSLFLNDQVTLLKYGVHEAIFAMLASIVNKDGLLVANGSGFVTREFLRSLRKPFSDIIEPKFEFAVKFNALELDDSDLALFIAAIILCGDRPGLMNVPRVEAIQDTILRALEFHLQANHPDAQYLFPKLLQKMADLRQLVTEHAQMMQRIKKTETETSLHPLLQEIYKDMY
Method in brief: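 Cells expressing a UAS-driven beta-lactamase reporter (PPARd-bla HEK293H) were given test compounds after a 5 h settle and kept at 37 C. Reporter activity was then measured as FRET fluorescence using LiveBLAzer B/G substrate.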

[12] = target: Peroxisome proliferator-activated receptor delta (Homo sapiens) (UniProt Q03181); test: qHTS assay to identify small molecule antagonists of the peroxisome proliferator-activated receptor delta (PPARd) signaling pathway (AID 743215; active = well fitted inhibition curve with a large enough effect in the signal ratio in the repeat runs, not every such curve was filed as active; the % refers to the signal ratio;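 note: cells stimulated with agonist L165041 at 300 nM final during compound exposure; series mostly up to about 62 µM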)
Method in brief: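 HEK293H GeneBLAzer PPARd UAS-bla reporter cells; cpd + L165041 300 nM final, 17 h 37 C; LiveBLAzer B/G FRET substrate 2 h RT; fluorescence intensity read-out. Antagonist mode.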

[13] = target: Bile acid receptor (Homo sapiens) (UniProt Q96RI1); test: qHTS assay to identify small molecule antagonists of the farnesoid-X-receptor (FXR) signaling pathway (AID 743217; active = well fitted inhibition curve with a large enough effect in the signal ratio in the repeat runs, not every such curve was filed as active; the % refers to the signal ratio)
Sequence of Bile acid receptor (Homo sapiens) (Q96RI1 whole entry, looked up): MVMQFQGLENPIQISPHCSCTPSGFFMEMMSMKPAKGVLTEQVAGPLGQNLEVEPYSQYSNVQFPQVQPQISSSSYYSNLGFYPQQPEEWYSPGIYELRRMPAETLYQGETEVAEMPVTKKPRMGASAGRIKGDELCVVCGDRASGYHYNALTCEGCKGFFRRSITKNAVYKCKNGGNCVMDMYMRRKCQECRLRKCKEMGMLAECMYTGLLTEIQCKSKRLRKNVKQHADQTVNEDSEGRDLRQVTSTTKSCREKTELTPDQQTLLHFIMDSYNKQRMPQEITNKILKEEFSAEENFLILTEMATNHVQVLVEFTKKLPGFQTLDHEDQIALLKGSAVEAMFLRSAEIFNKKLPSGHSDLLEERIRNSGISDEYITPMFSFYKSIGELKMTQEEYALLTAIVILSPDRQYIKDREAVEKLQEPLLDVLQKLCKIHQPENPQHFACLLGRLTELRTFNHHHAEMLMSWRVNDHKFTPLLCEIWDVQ
Method in brief: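 Read-out: beta-lactamase FRET fluorescence (LiveBLAzer B/G substrate, 2 h, room temperature) in GeneBLAzer FXR-UAS-bla HEK 293T cells. Compounds were co-dosed with 50 uM chenodeoxycholic acid (final) and incubated 16 h at 37 °C.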

[14] = qHTS assay to identify small molecule agonists of the farnesoid-X-receptor (FXR) signaling pathway - cell viability counter screen (AID 743218); note: nearly all actives have a fitted effect of over 45% in size
Method in brief: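 Luminescence from CellTiter-Glo, read after 30 min at RT, reports viability of GeneBLAzer FXR-UAS-bla HEK 293T cells treated 16 h with compounds in the wells used for the beta-lactamase reporter.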

[15] = target: Bile acid receptor (Homo sapiens) (UniProt Q96RI1); test: qHTS assay to identify small molecule agonists of the farnesoid-X-receptor (FXR) signaling pathway (AID 743220; active = well fitted activation curve with a large enough effect in the signal ratio in the repeat runs, not every such curve was filed as active; the % refers to the signal ratio)
Method in brief: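 FXR-UAS-bla HEK 293T cells carrying a UAS-driven beta-lactamase reporter were plated for 5 h at 37C/5% CO2, then exposed to DMSO-dissolved Tox21 10K compounds for 16 h at 37C. A LiveBLAzer B/G FRET substrate was loaded for 2 h at room temperature before fluorescence reading.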

[16] = qHTS assay to identify small molecule antagonists of the farnesoid-X-receptor (FXR) signaling pathway - cell viability counter screen (AID 743221; active = well fitted cell-killing curve with a large enough effect in the repeat runs, not every such curve was filed as active; note: nearly all actives have a fitted effect of over 50% in size)
Method in brief: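 CellTiter-Glo, 30 min RT, luminescence; same wells as the LiveBLAzer FRET read. Cells: FXR-UAS-bla HEK 293T. Treatment: compound with chenodeoxycholic acid 50 uM final, 16 h at 37 C.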

[17] = target: Vitamin D3 receptor (Homo sapiens) (UniProt P11473); test: qHTS assay to identify small molecule agonists of the vitamin D receptor (VDR) signaling pathway (AID 743222; calls by dose curve)
Sequence of Vitamin D3 receptor (Homo sapiens) (P11473 whole entry, looked up): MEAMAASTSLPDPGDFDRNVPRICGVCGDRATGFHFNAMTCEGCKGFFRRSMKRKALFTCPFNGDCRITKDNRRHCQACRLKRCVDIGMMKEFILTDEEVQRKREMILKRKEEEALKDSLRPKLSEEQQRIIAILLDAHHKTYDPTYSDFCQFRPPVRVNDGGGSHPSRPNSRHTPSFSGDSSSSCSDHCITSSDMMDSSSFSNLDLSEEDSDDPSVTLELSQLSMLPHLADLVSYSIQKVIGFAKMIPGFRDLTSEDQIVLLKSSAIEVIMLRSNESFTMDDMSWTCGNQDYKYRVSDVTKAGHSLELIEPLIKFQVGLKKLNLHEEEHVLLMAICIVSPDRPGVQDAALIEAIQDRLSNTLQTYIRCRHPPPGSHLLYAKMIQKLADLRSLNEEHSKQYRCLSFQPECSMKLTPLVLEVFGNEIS
Method in brief: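 Beta-lactamase reporter readout (LiveBLAzer B/G FRET, 2 h RT) in VDR-bla cells after 16 h compound treatment at 37C, 5% CO2; cells pre-incubated 4 h before pin transfer of DMSO solutions.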

[18] = qHTS assay to identify small molecule antagonists of the peroxisome proliferator-activated receptor delta (PPARd) signaling pathway - cell viability counter screen (AID 743213); note: nearly all actives have a fitted effect of over 50% in size
Method in brief: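 PPARd-bla HEK293H cells (3000/well) got compound plus 300 nM L165041 agonist for 17 h at 37 C. Viability in the same wells came from CellTiter-Glo luminescence after 30 min at room temperature.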

[19] = target: Vitamin D3 receptor (Homo sapiens) (UniProt P11473); test: qHTS assay to identify small molecule antagonists of the vitamin D receptor (VDR) signaling pathway (AID 743223; active = well fitted inhibition curve with a large enough effect in the signal ratio in the repeat runs, not every such curve was filed as active; the % refers to the signal ratio)
Method in brief: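 After VDR-bla cells are plated and left 4 h at 37C, DMSO-dissolved compounds and 3 nM (final) calcitriol agonist are added. Incubation continues 16 h at 37C; FRET beta-lactamase substrate then develops 2 h at room temperature.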
% is set by controls: 0 for no effect and ±100 for the full control effect.

CC(=O)Nc1ccccc1
inactive: Potency [1] | Potency [2] | outcome [3] | outcome [4] | outcome [5] | Potency [6] | outcome [7] | outcome [8] | Potency [9] | outcome [10] | outcome [11] | Potency [12] | outcome [13] | Potency [14] | outcome [15] | Potency [16] | outcome [17]

O=c1[nH]nnc2ccccc12
inactive: Potency [1] | Potency [2] | outcome [3] | outcome [4] | outcome [5] | Potency [6] | outcome [7] | outcome [8] | Potency [9] | outcome [10] | outcome [11] | outcome [18] | Potency [12] | outcome [13] | Potency [14] | outcome [15] | outcome [17] | outcome [19]

C/C=C1/CC2C=CC1C2 (centres undefined)
inactive: Potency [1] | Potency [2] | outcome [3] | outcome [4] | outcome [5] | Potency [6] | outcome [7] | outcome [8] | Potency [9] | outcome [10] | outcome [11] | Potency [14] | Potency [16] | outcome [17] | outcome [19]

O=P(OC(CCl)CCl)(OC(CCl)CCl)OC(CCl)CCl
inactive: Potency [1] | Potency [2] | outcome [3] | outcome [4] | outcome [5] | Potency [6] | outcome [7] | outcome [8] | Potency [9] | outcome [10] | outcome [11] | outcome [18] | Potency [12] | Potency [14] | outcome [17] | outcome [19]

O=c1[nH]c(=O)n([C@H]2C[C@H](O)[C@@H](CO)O2)cc1Br
inactive: Potency [1] | Potency [2] | outcome [3] | outcome [4] | outcome [5] | Potency [6] | outcome [7] | outcome [8] | Potency [9] | outcome [10] | outcome [11] | outcome [18] | outcome [13] | Potency [14] | outcome [15] | Potency [16] | outcome [17] | outcome [19]

CCN(CC)CCCC(C)Nc1ccnc2cc(Cl)ccc12 (centres undefined)
inactive: Potency [1] | Potency [2] | outcome [3] | outcome [4] | outcome [5] | activation [6] -11.9% [at 8.36 µM] | viability change, negative = cytotoxic [7] -7.65% [at 8.36 µM] | outcome [8] | Potency [9] | outcome [10] | outcome [11] | viability change, negative = cytotoxic [18] -17.6% [at 6.26 µM] | Potency [12] | Potency [14] | Potency [16] | outcome [17] | activity change, negative = inhibition [19] 1.54% [at 6.95 µM]

FC(F)(F)c1ccc(Cl)c(Cl)c1
inactive: Potency [1] | Potency [2] | outcome [3] | outcome [4] | outcome [5] | Potency [6] | outcome [7] | outcome [8] | Potency [9] | outcome [10] | outcome [11] | Potency [12] | Potency [14] | Potency [16] | outcome [17]

O=C=NCCCCCCN=C=O
inactive: Potency [1] | Potency [2] | outcome [3] | outcome [4] | outcome [5] | Potency [6] | outcome [7] | outcome [8] | Potency [9] | outcome [10] | outcome [11] | outcome [18] | Potency [12] | outcome [13] | Potency [14] | outcome [15] | outcome [17] | outcome [19]
